# Assay outcomes (PubChem)
# Sampled rows, rich in hits. Any-hit rate of the full collection: about 32%.
# PostGolgi ctrl – inhibits growth of the yeast control strain | efflux-deficient yeast background strain, growth absorbance A615, 16 h | inhibition, % at 10 µM | hit rate 5% among 98,000
# CYP2C9 inh – blocks human cytochrome P450 2C9; P11712; hit rate 20% among 96,000; CYP2C9 Supersomes, luciferin-H conversion, luminescence; AID 777; inhibition, % at 5 µM;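 active = blocking of liver enzyme CYP2C9 beyond about 50% at 5 µM, limit read from the data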
# PostGolgi yeast – growth inhibition of a yeast mutant, post-Golgi transport screen | AID 739 | post-Golgi transport phenotypic cell assay | hit rate 0.9% among 98,000 | inhibition, % at 10 µM;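 also: yeast cells grown in 1536-well plates; yeast grown about 18 h at 30C before absorbance read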
# CYP2C9 act – activators of human CYP2C9 | recombinant CYP2C9, luciferin-H conversion, luminescence; stronger effect = higher value; factor 1 = untreated enzyme, 0 = blocked | hit rate 1.4% among 96,000 | P11712 | activation factor at 5 µM;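 active = activation factor of 2 or more for CYP2C9 at a 5 µM dose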;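 also: 0 = sulfaphenazole-blocked wells and 1 = vehicle-only wells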
# CYP2C19 act – activators of human cytochrome P450 2C19; AID 1025; recombinant CYP2C19, luciferin-H EGE luminescence; stronger effect = higher value; 0 = fully inhibited enzyme, 1 = untreated enzyme; activation factor at 5 µM; P33261; 96,000 tested, under 10 active;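 active = activation factor of at least 2 at 5 µM in the primary screen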;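 also: 0 = wells with 2.5 mM tranylcypromine and 1 = vehicle-only wells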
# Target sequence (P33261 whole entry, looked up): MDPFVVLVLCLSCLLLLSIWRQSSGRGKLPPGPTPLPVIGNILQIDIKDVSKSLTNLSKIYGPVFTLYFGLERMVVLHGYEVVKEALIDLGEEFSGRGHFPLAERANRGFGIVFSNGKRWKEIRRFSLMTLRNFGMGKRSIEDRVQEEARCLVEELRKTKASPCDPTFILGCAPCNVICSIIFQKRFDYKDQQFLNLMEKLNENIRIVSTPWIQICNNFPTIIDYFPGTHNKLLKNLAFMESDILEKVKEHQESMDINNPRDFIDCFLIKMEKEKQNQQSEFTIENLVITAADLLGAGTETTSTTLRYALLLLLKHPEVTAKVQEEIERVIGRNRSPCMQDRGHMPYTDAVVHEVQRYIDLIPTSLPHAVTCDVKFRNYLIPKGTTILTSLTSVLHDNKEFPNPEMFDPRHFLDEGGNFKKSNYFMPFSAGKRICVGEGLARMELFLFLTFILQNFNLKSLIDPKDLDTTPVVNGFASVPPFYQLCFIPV
# CYP2C19 inh – blocks human cytochrome P450 2C19; P33261; CYP2C19 Supersomes, luciferin-H EGE luminescence, 30 min; inhibition, % at 5 µM; hit rate 21% among 96,000;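 active = CYP2C19 inhibition above a set limit at 5 µM in the primary screen, cut at about 50% in these data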;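 also: plate controls were negative control wells for no effect and 2.5 mM tranylcypromine positive control for full effect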
# The depositor's hits bear a star; · = no result shown. Rule as the data show it, unless noted: active = inhibition above about 30%; inactive = the rest.
SMILES,PostGolgi ctrl,CYP2C9 inh,PostGolgi yeast,CYP2C9 act,CYP2C19 act,CYP2C19 inh
CC(C)NS(=O)(=O)c1ccc(Oc2ncc(C(F)(F)F)cc2Cl)cc1,14,0,3,1,0.7,33
O=C(Cn1nc(C(F)F)cc1C(F)F)N/N=C/c1ccc2c(c1)OCO2,27,2,1,1,0.9,10
CC(C)NC(=O)COc1ccc(Cl)cc1Cl,12,10,-2,0.9,0.5,46
O=C(Cn1nnc2c(cnn2-c2ccccc2)c1=O)N1CCN(c2ccccc2F)CC1,37*,2,-5,1,1.2,-17
Cc1cccn2cc(CNC(=O)c3ccco3)nc12,23,29,1,0.7,0.9,15
O=C(CSc1c[nH]c2ccccc12)NCC1CCCO1 (stereo not given),8,-17,-2,1.2,0.5,54*
COCCn1c(CCC(=O)O)nc2c1c(=O)[nH]c(=O)n2CC(C)C,9,-60,4,1.6,1.1,-5
Cc1ccc(N(CC(=O)Nc2ccc(F)cc2)S(=O)(=O)N2CCCC2)cc1,21,62*,3,0.4,0.7,34
Cc1ccc(/C(O)=C2/C(=O)C(=O)N(Cc3cccnc3)C2c2ccccn2)cc1 (stereo not given),-1,90*,-7,0.1,0.3,66*
CCCOc1ccc(C(=O)CCC(=O)OCC(=O)N2CC(=O)Nc3ccccc32)cc1,-4,22,22,0.8,0.9,10
O=C(Cn1cccc1C(=O)c1ccccc1)NCc1ccccc1,13,-16,5,1.2,0.6,42
C/C(=N\O)C(=O)OC1CC(C)CCC1C(C)C (stereo not given),7,96*,-1,0,0,96*
CCOC(=O)c1cc2sccc2n1CC(=O)N1CCCc2ccccc21,24,94*,12,0.1,0,98*
Cc1cccc2cc(C(c3nnnn3CC3CCCO3)N3CCc4ccccc4C3)c(=O)[nH]c12 (stereo not given),1,60*,1,0.4,0.5,47
COc1ccc(C(CC(=O)O)NC(=O)COc2ccccc2OC)cc1OC (stereo not given),2,10,-4,0.9,1,-2
CCC(C)(C)NC(=O)C(c1ccc(C)cc1)N(CC1CCCO1)C(=O)CNC(=O)c1cccs1 (stereo not given),8,22,4,0.8,0.9,14
CCSc1nc(N2CCCCC2)c2c(c1C#N)CCCC2,8,93*,-5,0.1,0.3,69*
Cc1ccc(C)c(N2CCN(C(=O)C3CCN(c4nnc(N5CCCC5=O)s4)CC3)CC2)c1,·,36,·,0.6,0.7,30
CCOC(=O)c1c(N)sc(C(=O)N2CCCCCC2)c1C,12,34,5,0.7,0.2,81*
CCOc1ccc2[nH]c(=O)c(CN(Cc3nnnn3Cc3ccco3)C3CCCCC3)cc2c1,-3,25,-8,0.8,0.3,70*
O=C(CN(C(=O)C1CSC(=O)C1)c1ccccc1F)NCc1ccc2c(c1)OCO2 (stereo not given),7,44,-6,0.6,0.1,87*
CCC(CC)C(=O)NCCc1ccc(OC)cc1,12,59*,-3,0.4,0.2,77*
COc1cccc(CNn2cnnc2)c1OCc1ccc(F)cc1,-6,57*,11,0.4,0.1,86*
COC(=O)CNC(=O)C(C)NC(=O)OCc1ccccc1 (stereo not given),-9,-7,0,1.1,1,-2
O=C(OCC(F)(F)C(F)F)c1ccccc1C(=O)Oc1ccc(F)cc1F,0,76*,-4,0.2,0.1,90*
SMILES,PostGolgi ctrl,CYP2C9 inh,PostGolgi yeast,CYP2C9 act,CYP2C19 act,CYP2C19 inh
Cc1ccccc1C(=O)Nc1nc2n(n1)C(c1ccccc1)CC(=O)N2 (stereo not given),4,10,4,0.9,1.3,-31
CCOC(=O)C1=C(C)Nc2ccccc2N=C1NC(=O)c1cccc(S(=O)(=O)N(C)C)c1,2,93*,-1,0.1,0.7,27
O=C(Nc1ccccc1N1CCOCC1)c1ccccc1NS(=O)(=O)c1ccc(F)cc1,34*,78*,2,0.2,0.4,58*
COCCCNC(=O)CSc1nc2ccccc2c(=O)n1CCCC(=O)NCC1CCCO1 (stereo not given),15,46,1,0.5,0.8,20
CCOc1ccc(C(=O)NCCc2ccccc2)cc1,0,42,-11,0.6,0.6,43
O=C(Nc1ccccc1C(=O)O)c1ccccc1,-2,38,25,0.6,1,5
CNCCCNCc1ccc(SC)cc1,3,3,2,1,1,1
CCC1Sc2ccccc2N(CC(=O)NCc2ccc3c(c2)OCO3)C1=O (stereo not given),9,40,-2,0.6,0.3,72*
COc1ccc(C(=O)Nc2nc(C)c(C(=O)N(C)C)s2)cc1OC,34*,-4,9,1,0.9,6
COc1cccc(NC(=O)CSc2nccn2-c2cccc(OC)c2)c1,14,26,0,0.7,0.4,61*
CCOC(=O)C(CSCC(=O)c1ccc(Cl)cc1)NC(=O)OC(C)(C)C (stereo not given),-8,28,-6,0.7,0.4,60*
COc1ccc(N/N=C(\C=N\O)C(=O)c2ccc(OC)cc2)cc1,35*,88*,8,0.1,0.3,75*
CCCc1cc(=O)n2[nH]c(-c3ccc(Br)cc3)cc2n1,5,·,3,·,·,·
Cc1ccc2nc(-c3cccc(S(=O)(=O)N(C)C)c3)cn2c1,6,14,-4,0.9,0.9,14
Cn1c(/C=N/NC(=O)c2ccccc2)nc2ccccc21,1,34,-7,0.7,0.9,10
CCOc1ccc2nc(NCCCNS(=O)(=O)c3ccccc3)c(C#N)cc2c1,24,55*,5,0.5,0.6,36
Cn1c(SCC(=O)c2ccccc2)nnc1C1CC1,5,0,-10,1,0.5,50*
CC(C)Cc1nnc(NC(=O)CCC(=O)N2CCN(c3ccccn3)CC2)s1,8,11,-4,0.9,1,2
CC1(C)CC(=O)N(c2ccccc2)C1(C)O (stereo not given),0,-15,5,1.1,1,4
CCOc1cc(N2CCOCC2)c(OCC)cc1NC(=O)c1cc(-c2ccco2)nc2ccccc12,10,27,8,0.7,0.7,32
Cc1ccc(S(=O)(=O)n2cc(-c3ccccc3)c(N)n2)cc1,25,90*,25,0.1,0.5,52*
Nc1scc2c(C(=O)N/N=C/c3ccc(Cl)cc3)nn(-c3ccccc3)c(=O)c12,15,54*,0,0.5,0.9,6
COC(=O)c1ccc2c(c1)SC1=C(CCCC1=O)N2,10,20,0,0.8,0.2,83*
Cc1ccc(NC(=O)CN2C(=O)C(C)Oc3ccccc32)nc1 (stereo not given),5,-3,-5,1,0.9,10
CCOc1ccc(C2N(c3ccc(F)cc3)C(=O)C3CCCN32)cc1OC (stereo not given),5,40,-10,0.6,0.3,66*
